Several values for one entry are separate records, joined by “and”; a condition that tells them apart may be missing. Identical values can stand only once. Inconclusive results are not listed. Some compounds were tested as several samples or in several runs, with calls that do not always agree. Activity calls are given as the source filed them. Unless noted, the call rests on the fitted dose curve; in most records, active means well fitted curve in the direction sought with a large enough effect in the repeat runs; inconclusive means weak or mixed curves; inactive means no such curve, though single readings can be large; an effect the other way counts as inactive or inconclusive.

The values below come from PubChem BioAssay (Tox21).

For test [1], the target named is Thyrotropin receptor (Homo sapiens) (UniProt P16473). The experiment in a line: qHTS assay to identify small molecule antagonists of the thyroid stimulating hormone receptor (TSHR) signaling pathway (AID 1259385; calls by dose curve; further: nearly all actives have a fitted effect of over 20% in size; further: potency means the concentration at half of the fitted maximal effect). In a few lines: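 Antagonist mode: compound-treated TSHR-expressing HEK293 cells were stimulated with 1.5 ng/mL TSH (final) in presence of Ro20-1724 for 30 min at RT. HTRF cAMP detection after 1 h; each compound tested at 15 concentrations, triplicate.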
Sequence of Thyrotropin receptor (Homo sapiens) (P16473 whole entry, looked up): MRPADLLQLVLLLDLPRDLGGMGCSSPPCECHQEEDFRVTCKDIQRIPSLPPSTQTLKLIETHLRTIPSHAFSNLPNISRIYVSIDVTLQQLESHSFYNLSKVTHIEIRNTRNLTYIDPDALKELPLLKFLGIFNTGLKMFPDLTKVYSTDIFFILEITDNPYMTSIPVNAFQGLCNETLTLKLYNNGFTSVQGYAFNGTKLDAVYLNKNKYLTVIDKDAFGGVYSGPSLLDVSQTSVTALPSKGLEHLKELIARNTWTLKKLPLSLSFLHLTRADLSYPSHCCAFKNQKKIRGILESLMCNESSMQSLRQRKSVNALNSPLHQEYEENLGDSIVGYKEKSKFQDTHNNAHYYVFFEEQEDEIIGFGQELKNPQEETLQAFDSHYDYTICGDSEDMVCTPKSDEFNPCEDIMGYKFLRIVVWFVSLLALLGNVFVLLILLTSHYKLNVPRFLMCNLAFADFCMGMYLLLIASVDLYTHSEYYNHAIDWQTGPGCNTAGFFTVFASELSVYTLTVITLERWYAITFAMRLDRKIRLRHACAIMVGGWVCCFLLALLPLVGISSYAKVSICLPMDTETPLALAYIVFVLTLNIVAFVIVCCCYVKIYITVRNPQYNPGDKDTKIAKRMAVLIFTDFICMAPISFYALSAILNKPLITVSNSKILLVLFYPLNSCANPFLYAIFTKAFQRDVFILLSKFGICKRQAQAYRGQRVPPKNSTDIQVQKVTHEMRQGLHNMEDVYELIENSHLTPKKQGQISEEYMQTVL
(In qHTS, concentration-response curves come from the screen itself.)

A short description of test [2]: qHTS assay to identify small molecule agonists of the estrogen receptor alpha (ER-alpha) signaling pathway in the presence of an antagonist - cell viability counter screen (AID 1259386).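 Further: cells exposed to compounds for 22 h at 37 °C before the viability read; nearly all actives have a fitted effect of over 30% in size.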 Further: potency means the concentration at half of the fitted maximal effect. In a few lines:
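Cytotoxicity was measured in parallel with the ERE-luciferase agonist screen, in the same wells. The cells were VM7Luc4E2, which endogenously express ER-alpha, and treatment was with compounds plus 10.0nM ICI-182,780 for 22hr.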

The target in test [3] is Progesterone receptor (Homo sapiens) (UniProt P06401). The experiment in a line: qHTS assay to identify small molecule agonists of the progesterone receptor (PR) signaling pathway (AID 1346784; calls by dose curve; further: nearly all actives have a fitted effect of over 30% in size). A digest of the protocol: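 PR-UAS-bla HEK 293T cells carrying a UAS-driven beta-lactamase reporter were seeded in medium with 2% charcoal-stripped FBS, preincubated 6 hr at 37C, then exposed to compounds in DMSO for 16 hr; agonism was read by LiveBLAzer B/G FRET fluorescence.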
Sequence of Progesterone receptor (Homo sapiens) (P06401 whole entry, looked up): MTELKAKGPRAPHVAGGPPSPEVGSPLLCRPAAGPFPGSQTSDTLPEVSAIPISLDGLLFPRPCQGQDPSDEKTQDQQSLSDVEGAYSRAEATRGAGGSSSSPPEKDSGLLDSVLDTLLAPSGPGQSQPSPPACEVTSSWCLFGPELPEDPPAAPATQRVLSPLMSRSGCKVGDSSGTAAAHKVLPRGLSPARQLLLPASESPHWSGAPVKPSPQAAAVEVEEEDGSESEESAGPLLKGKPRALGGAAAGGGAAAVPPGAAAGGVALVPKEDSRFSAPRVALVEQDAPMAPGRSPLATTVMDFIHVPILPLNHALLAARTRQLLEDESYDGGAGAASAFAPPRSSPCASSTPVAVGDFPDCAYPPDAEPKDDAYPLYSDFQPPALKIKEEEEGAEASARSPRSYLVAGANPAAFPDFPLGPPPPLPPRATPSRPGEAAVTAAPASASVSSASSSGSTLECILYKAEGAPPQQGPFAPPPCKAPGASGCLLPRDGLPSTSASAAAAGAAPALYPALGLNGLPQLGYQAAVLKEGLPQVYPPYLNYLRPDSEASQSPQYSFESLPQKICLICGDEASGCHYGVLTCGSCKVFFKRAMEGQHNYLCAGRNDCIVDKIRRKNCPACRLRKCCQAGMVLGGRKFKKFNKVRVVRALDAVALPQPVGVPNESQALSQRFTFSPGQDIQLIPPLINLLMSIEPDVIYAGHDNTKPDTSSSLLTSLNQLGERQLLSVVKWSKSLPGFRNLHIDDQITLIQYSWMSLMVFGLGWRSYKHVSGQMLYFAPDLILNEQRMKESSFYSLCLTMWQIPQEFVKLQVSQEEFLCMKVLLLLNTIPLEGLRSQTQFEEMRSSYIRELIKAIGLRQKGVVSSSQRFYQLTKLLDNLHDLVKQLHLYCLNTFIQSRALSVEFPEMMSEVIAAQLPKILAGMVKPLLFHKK

Test [4] in a line: qHTS assay to identify small molecule antagonists of the progesterone receptor (PR) signaling pathway - cell viability counter screen (AID 1346798). Further: series mostly up to about 92 µM; nearly all actives have a fitted effect of over 50% in size. In a few lines: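 PR-UAS-bla HEK293T cells in medium with 2% charcoal-stripped FBS were treated with compounds plus R5020 for 16 hr at 37C. Cell viability was then read by CellTiter-Glo luminescence after 30 min at room temperature in the same wells.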

Test [5] can be described thus: qHTS assay to identify small molecule agonists of the progesterone receptor (PR) signaling pathway - cell viability counter screen (AID 1346799; calls by dose curve; further: nearly all actives have a fitted effect of over 45% in size). A digest of the protocol: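 PR-UAS-bla HEK293T cells, 3,000 per well in medium with 2% charcoal-stripped FBS, were preincubated 6 hr at 37C, then exposed to compounds for 16 hr; viability was read as CellTiter-Glo luminescence after 30 min at room temperature.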

A short description of test [6]: qHTS assay to identify small molecule antagonists of the TGF-beta/Smad signaling pathway - cell viability counter screen (AID 1346824). Further: nearly all actives have a fitted effect of over 50% in size. A digest of the protocol: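 Cytotoxicity counter-screen run in the same wells as the beta-lactamase Smad reporter read: CellTiter-Glo luminescence after 30 min at room temperature. HEK 293T SBE-bla cells had 5 hr compound exposure at 37 C with TGF-beta1 (0.25 ng/mL stock).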

Test [7] in a line: qHTS assay to identify small molecule agonists of the TGF-beta/Smad signaling pathway - cell viability counter screen (AID 1346829). Further: top concentration of the series differs between compounds; nearly all actives have a fitted effect of over 45% in size. A digest of the protocol:
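Tox21 qHTS format: SBE-bla HEK 293T cells treated with DMSO-dissolved compounds for 5 hr; CellTiter-Glo luminescence after 30 min at room temperature.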

The nature of test [8]: qHTS assay to identify small molecule agonists of the TGF-beta/Smad signaling pathway (AID 1346859; active means well fitted activation curve with a large enough effect in the signal ratio in the repeat runs, not every such curve was filed as active; the % refers to the signal ratio; further: series mostly up to about 77 µM). A digest of the protocol: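 HEK 293T cells stably carrying a beta-lactamase reporter driven by the Smad binding element were seeded overnight, exposed to DMSO-dissolved compounds for 5 hr at 37 C, 5% CO2, then loaded with FRET substrate for 2 hr at room temperature.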
For test [9], the target named is Thyrotropin-releasing hormone receptor (Homo sapiens) (UniProt P34981). As to the kind of experiment: qHTS assay to identify small molecule antagonists of the thyrotropin-releasing hormone receptor (TRHR) signaling pathway (AID 1346877; active means well fitted inhibition curve with a large enough effect in the repeat runs, not every such curve was filed as active; further: series mostly up to about 51 µM). In a few lines: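 Antagonism is measured as suppression of the calcium response to 1 nM TRH in TRHR-HEK293 cells that have been dye-loaded for 2 h at 37 °C after overnight plating. Each compound is tested at 15 concentrations in triplicate.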
Sequence of Thyrotropin-releasing hormone receptor (Homo sapiens) (P34981 whole entry, looked up): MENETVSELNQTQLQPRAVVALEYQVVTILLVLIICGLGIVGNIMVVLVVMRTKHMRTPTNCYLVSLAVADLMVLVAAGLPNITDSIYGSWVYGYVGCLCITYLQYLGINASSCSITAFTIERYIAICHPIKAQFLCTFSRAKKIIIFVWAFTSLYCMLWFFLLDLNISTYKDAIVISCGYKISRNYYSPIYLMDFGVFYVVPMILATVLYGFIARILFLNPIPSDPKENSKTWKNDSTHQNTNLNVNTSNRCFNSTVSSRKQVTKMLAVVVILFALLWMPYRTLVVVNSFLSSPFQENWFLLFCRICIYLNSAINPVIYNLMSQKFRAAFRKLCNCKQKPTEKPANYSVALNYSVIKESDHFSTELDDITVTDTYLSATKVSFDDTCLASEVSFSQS

For test [10] the target is unchanged. As to the kind of experiment: qHTS assay to identify small molecule agonists of the thyrotropin-releasing hormone receptor (TRHR) signaling pathway (AID 1346891; calls by dose curve; further: series mostly up to about 58 µM). A digest of the protocol:
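TRHR-expressing HEK293 cells were plated 18 h at 37 °C/5% CO2, loaded with calcium dye 2 h at 37 °C, then given compound in DMSO; fluorescence was read kinetically for 3 min at 1 s intervals.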

Test [11] is described as follows: Human pregnane X receptor (PXR) small molecule agonists, qHTS cell viability counter screen (AID 1346977). Further: nearly all actives have a fitted effect of over 50% in size. Further: potency means the concentration at half of the fitted maximal effect. In a few lines:
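PXR-Luc HepG2 cells in medium with 5% charcoal-stripped FBS were pre-incubated 5hr, then exposed to compounds for 24hr at 37C. Viability was read in the same wells by CellTiter-Fluor fluorescence, reagent added after 23hr with a 1hr incubation.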

A short description of test [12]: Caspase-3/7 induction in HepG2 cells by small molecules, qHTS assay (AID 1346978). Further: nearly all actives have a fitted effect of over 15% in size. In a few lines:
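Caspase-3/7 induction was measured by Caspase-Glo 3/7 luminescence (30 min, room temperature) after a 17 hr compound exposure of wild-type HepG2 cells seeded at 2,000 per well and pre-incubated 5 hr.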

Test [13] is described as follows: Caspase-3/7 induction in CHO-K1 cells by small molecules, qHTS assay (AID 1346980). Further: nearly all actives have a fitted effect of over 15% in size. A digest of the protocol: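 Luminescent Caspase-Glo 3/7 read (30min, room temperature) quantified apoptosis induction. Cells were wild-type CHO-K1, treated with compound for 17hr at 37 C and 5% CO2.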
Test [14] can be described thus: Caspase-3/7 induction in HepG2 cells by small molecules, qHTS cell viability counter screen (AID 1346981). Further: series mostly up to about 92 µM; nearly all actives have a fitted effect of over 30% in size. In a few lines: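 Cell viability is measured as a cytotoxicity counter screen alongside the Caspase-Glo 3/7 readout in identical wells. Wild-type HepG2 cells are treated with test compounds for 16 hr at 37 C before CellTiter-Fluor addition and a 1-hr incubation.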

Test [15] has as its target Nuclear receptor subfamily 1 group I member 2 (Homo sapiens) (UniProt O75469). The experiment in a line: Human pregnane X receptor (PXR) small molecule agonists, qHTS assay (AID 1346982). Further: nearly all actives have a fitted effect of over 35% in size. Further: potency means the concentration at half of the fitted maximal effect. A digest of the protocol: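 Cells: HepG2 stably carrying PXR-Luc. Medium held 5% charcoal-stripped FBS. Compounds in DMSO added after 5 hr plating, incubated 24 hr, then luminescence quantified with ONE-Glo.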

The target of test [16] is Progesterone receptor (Homo sapiens) (UniProt P06401). The experiment in a line: qHTS assay to identify small molecule antagonists of the progesterone receptor (PR) signaling pathway (AID 1346795; active means well fitted inhibition curve with a large enough effect in the signal ratio in the repeat runs, not every such curve was filed as active; the % refers to the signal ratio; further: potency means the concentration at half of the fitted maximal effect). A digest of the protocol:
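PR-UAS-bla HEK293T cells carrying a UAS-driven beta-lactamase reporter were plated in medium with 2% charcoal-stripped FBS and rested 6 hr at 37C. Compounds were added with 1 nM R5020 (final) for 16 hr, then FRET substrate loaded 2 hr at room temperature.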

The nature of test [17]: Caspase-3/7 induction in CHO-K1 cells by small molecules, qHTS cell viability counter screen (AID 1346979). Further: nearly all actives have a fitted effect of over 35% in size. Further: potency means the concentration at half of the fitted maximal effect. A digest of the protocol: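 Wild-type CHO-K1 cells were seeded at 1,500 per well, rested 5hr at 37 C, then exposed to compounds in DMSO. After 16hr, CellTiter-Fluor reagent was added and fluorescence read 1hr later as the viability measure.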
In test [18] the target is Nuclear receptor subfamily 1 group I member 2 (Rattus norvegicus) (UniProt Q9R1A7). The experiment in a line: Rat pregnane X receptor (rPXR) activation by small molecules, qHTS assay (AID 1346983). Further: nearly all actives have a fitted effect of over 20% in size. The settings on record: rPXR luciferase reporter cells, One-Glo luminescence, 24 h; max activation: stronger effect = higher value. A digest of the protocol: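 Luminescent readout (One-Glo luciferase, 30 min room temperature) followed 24 hr compound treatment at 37 C of rPXR cells plated 2,000 per well and preincubated 5hr; qHTS format with compounds delivered in DMSO.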
Sequence of Nuclear receptor subfamily 1 group I member 2 (Rattus norvegicus) (Q9R1A7 whole entry, looked up): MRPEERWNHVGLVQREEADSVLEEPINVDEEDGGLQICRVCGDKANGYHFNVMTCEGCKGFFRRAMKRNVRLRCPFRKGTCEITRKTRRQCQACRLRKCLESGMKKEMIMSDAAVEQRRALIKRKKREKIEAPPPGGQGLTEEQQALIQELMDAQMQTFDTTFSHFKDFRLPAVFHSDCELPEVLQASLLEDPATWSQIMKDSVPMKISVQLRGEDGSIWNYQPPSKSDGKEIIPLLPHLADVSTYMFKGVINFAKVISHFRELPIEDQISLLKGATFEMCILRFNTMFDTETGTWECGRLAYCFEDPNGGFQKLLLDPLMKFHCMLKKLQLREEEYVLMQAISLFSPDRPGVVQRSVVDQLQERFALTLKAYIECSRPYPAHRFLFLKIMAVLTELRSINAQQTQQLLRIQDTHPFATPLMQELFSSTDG

The target in test [19] is Nuclear receptor subfamily 1 group I member 2 (Homo sapiens) (UniProt O75469). The experiment in a line: CYP3A4 induction through human pregnane X receptor (PXR) by small molecules, qHTS assay (AID 1346984). Further: nearly all actives have a fitted effect of over 40% in size. A digest of the protocol: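 Quantitative HTS in DPX-2 cells, i.e. HepG2 transfected with PXR response element and CYP3A4-promoter luciferase. Compounds in DMSO incubated 24hr at 37C; then P450-Glo CYP3A4 substrate, 3uM final, 3hr; One-Glo luminescence.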
Sequence of Nuclear receptor subfamily 1 group I member 2 (Homo sapiens) (O75469 whole entry, looked up): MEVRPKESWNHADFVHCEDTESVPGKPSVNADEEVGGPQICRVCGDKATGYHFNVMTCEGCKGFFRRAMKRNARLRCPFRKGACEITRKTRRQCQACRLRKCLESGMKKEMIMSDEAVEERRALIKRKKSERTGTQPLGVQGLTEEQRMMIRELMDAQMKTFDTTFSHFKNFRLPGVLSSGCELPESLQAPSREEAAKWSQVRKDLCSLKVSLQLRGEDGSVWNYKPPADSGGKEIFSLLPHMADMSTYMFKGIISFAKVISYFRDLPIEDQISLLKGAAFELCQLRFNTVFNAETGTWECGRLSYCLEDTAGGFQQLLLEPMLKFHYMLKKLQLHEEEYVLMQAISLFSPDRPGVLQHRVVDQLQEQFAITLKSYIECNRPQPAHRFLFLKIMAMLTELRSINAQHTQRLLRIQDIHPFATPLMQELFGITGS

Test [20] has the same target. The experiment in a line: Human pregnane X receptor (PXR) activation by small molecules, qHTS assay (AID 1346985). Further: nearly all actives have a fitted effect of over 40% in size. A digest of the protocol:
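DPX-2 cells (HepG2 co-transfected with a PXR response element and a CYP3A4-promoter luciferase construct) were seeded at 2,000 per well, rested 5 hr at 37C, then exposed to DMSO-dissolved compounds for 24 hr. Activation was read as luciferase luminescence.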
On the % scale 0 is the no-effect control and ±100 the full control effect.

In the case of `[Cl][Nd]([Cl])[Cl]`, the Potency entry in test [1], in test [2], in [3], in [4], in test [5] and in test [7] was “inactive” in each case. The Potency entry in [8], in [11], in [12], in test [14] and in test [15] was “inactive” in each case. Also, the call in test [6], in [9], in [10] and in test [13] was inactive.

With `CNCc1ccc(NC(=O)c2c[nH]c3c2C(=O)CCC3)cc1`, the Potency result in [1], in test [2], in test [3], in test [16], in [4] and in [7] was “inactive” each time. For the same compound, the Potency entry in test [8], in test [12] and in test [17] was “inactive” in each case. Besides, the compound was called inactive in [6], in test [9], in test [10] and in [13]. Besides, in test [15], the Potency was 1.09 µM (active).

`CN(C)CC/C=C1\c2ccccc2Sc2ccc(Cl)cc21`: the Potency was 26.6 µM (active) in test [1], 21.1 µM (active) in test [16] and 29.8 µM (active) in [11]. Also, the Potency result in test [2], in test [3], in [7] and in test [8] was “inactive” each time. In addition, the call in test [9], in test [10] and in [13] was inactive. Also, the max activation in test [18] was 3.57% (inactive).

Regarding `CCNc1nc(N)nc(Cl)n1`, the Potency result in test [1], in [2], in test [3], in test [16], in [4] and in test [7] was “inactive” throughout. Moreover, the Potency result in [8], in test [11], in test [12], in test [14] and in [15] was “inactive” throughout. For the same compound, the compound was classed as inactive in [6], in [9], in test [10] and in test [13].

With `CCC1CCC(CCC(=O)O)C1` (configuration not stated), the Potency result in test [1], in test [2], in [3], in test [4], in [7] and in test [8] was “inactive” throughout. For the same compound, the Potency result in test [11], in test [12], in test [17] and in [14] was “inactive” throughout. Further, the compound was classed as inactive in test [6], in test [9], in [10] and in [13].

In the case of `COc1ccc2nc(S(=O)Cc3ncc(C)c(OC)c3C)[nH]c2c1` (configuration not stated), the Potency entry in test [1], in test [3], in test [7], in test [8], in test [11] and in test [12] was “inactive” in each case. Moreover, the Potency result in test [14] was “inactive”. Besides, the Potency in test [2] was 48 µM (active) and inactive; in [17], 67.8 µM (active); in [15], 53.8 µM (active) and 26.6 µM (active). Further, the outcome in [6], in test [9], in test [10] and in test [13] was inactive.

On to `O=C(O)CCC(=O)c1ccc(-c2ccccc2)cc1`, for which the Potency entry in test [1], in test [2], in test [3], in [5], in [7] and in test [11] was “inactive” in each case. The Potency entry in test [12], in test [17], in test [15], in test [19] and in test [20] was “inactive” in each case. Moreover, the outcome in [6] and in test [13] was inactive. Further, the max activation in [18] is 11.9% (inactive).
